# Data: PubChem BioAssay (Tox21)
# Inconclusive results are not listed. Entries that show only a call come without a potency. The source made the active and inactive calls. Calls follow the shape of the dose curve; as a rule, active = well fitted activation curve with a large enough effect in the repeat runs; inconclusive = weak or mixed curves; inactive = flat fitted curve, though single readings scatter.
# Experiment: Caspase-3/7 induction in HepG2 cells by small molecules, qHTS assay (AID 1346978); also: nearly all actives have a fitted effect of over 15% in size
# Conditions: HepG2 caspase-3/7 activation, Caspase-Glo luminescence, 17 h; series mostly up to 92.4 µM
# Text: National Center for Advancing Translational Sciences [NCATS] NIH Chemical Genomics Center [NCGC] U.S. Environmental Protection Agency [EPA] National Institutes of Environmental Health Sciences [NIEHS] National Toxicology Program [NTP] Assay overview: Apoptosis is a process of programmed cell death and plays a central role in the development of multicellular organisms. It is a highly regulated process and induces cell death by activating caspases, which are the members of cysteine aspartic acid-specific protease (caspase) family. Caspases involved in apoptosis are classified by their mechanism of action as initiator caspases (caspase-2, -8, -9 and -10) and executioner caspases (caspase-3, -6, and -7). Inhibition of apoptosis results in number of cancers, autoimmune diseases, inflammatory diseases and viral infection. To identify small molecule compounds that induce apoptosis, a homogeneous, luminescent Caspase-Glo 3/7 assay was used. Wild type HepG2 cells were used to screen Tox21 libraries for identifying caspase-3/7 activity inducers.
# Assay Protocol Summary: HepG2 cells were dispensed at 2,000 per well in 5uL of culture medium into white solid bottom 1536-well plates (Corning Life Sciences, Corning, NY) using a Multidrop Combi (Thermo Scientific, Waltham, MA) dispenser. The assay plates were incubated at 37 C and 5% CO2 for 5hr, and then 23nL of compounds dissolved in DMSO and positive control were transferred using a Pintool station (Wako, San Diego, CA). The assay plates were incubated at 37C and 5% CO2 for 17hr. For caspase-3/7 activity read, 4uL of Caspase-Glo 3/7 reagent (Promega Corporation, Madison, WI) was added to each well of the assay plates using Flying Reagent Dispenser (FRD, Aurora Discovery, San Diego, CA) and incubated the assay plates at room temperature for 30min. The luminescence signal was quantified using a ViewLux plate reader (Perkin Elmer, Shelton, CT).
# Potency is read from the fitted curve at half-maximal effect.
row,Structure (SMILES),Potency
1,Cc1ccc2c(Br)cc(Br)c(O)c2n1,inactive
2,CCOC(=O)[C@H](CCc1ccccc1)N[C@@H](C)C(=O)N(CC(=O)O)C1Cc2ccccc2C1,inactive
3,C=CC(=O)[O-].C=CC(=O)[O-].[Zn+2],inactive
4,CCCCCCCCOc1ccc(C(=O)O)cc1,inactive
5,O=C1c2ccccc2C(=O)N1CCc1noc(-c2ccc(CN3CCCCCC3)s2)n1,inactive
6,Brc1cc2ccccc2c2ccccc12,inactive
7,CCCCCCNC(=O)n1cc(F)c(=O)[nH]c1=O,inactive
8,O=C=Nc1cccc(C(F)(F)F)c1,inactive
9,Cc1cscn1,inactive
10,O=c1cc(-c2ccccc2)oc2ccc3ccccc3c12,inactive
11,CCOc1cccc(-n2cc(C(=O)N3CCN(c4cc(C(=O)O)c5ccccc5c4)CC3)nc2-c2ccc(C)cc2)c1,inactive
12,N#[N+]c1ccc2c(S(=O)(=O)[O-])cccc2c1O,inactive
13,c1cc(N(CC2CO2)CC2CO2)ccc1Cc1ccc(N(CC2CO2)CC2CO2)cc1 (stereo not given),inactive
14,CC(CN(C)C)C(C)(O)Cc1ccc(Cl)cc1 (stereo not given),inactive
15,CCOC(=O)c1ccc(C#Cc2ccc3c(c2)C(C)(C)CCS3)nc1,inactive
16,NNC(=O)CP(=O)(c1ccccc1)c1ccccc1,inactive
17,COc1ncnc(NS(=O)(=O)c2ccc(N)cc2)c1OC,inactive
18,O=C(O)CCC(=O)C(=O)O,inactive
19,CCC1CO1 (stereo not given),inactive
20,CC(C)(C)CC(=O)OCC(=O)[C@@]1(O)CC[C@H]2[C@@H]3CCC4=CC(=O)C=C[C@]4(C)[C@H]3[C@@H](O)C[C@@]21C,inactive

row,Structure (SMILES),Potency
1,O=C(/C=C/c1ccccc1)OCCc1ccccc1,inactive
2,CCCCCCCCCCC(=O)O,inactive
3,C[C@H]1C[C@H](O)c2ccsc2S1(=O)=O,inactive
4,O=C1NC(=O)c2cc([N+](=O)[O-])ccc21,inactive
5,Cc1cccc(N(C)C(=S)Oc2ccc3c(c2)CCC3)c1,inactive
6,Cc1cc(O)ccc1O,inactive
7,COc1cc(C(=O)NC2CCN(C)CC2)ccc1Nc1ncc2c(n1)N(C1CCCC1)CC(F)(F)C(=O)N2C,22.3 µM (active)
8,CC(CC1c2ccccc2CCc2ccccc21)CN(C)C (stereo not given),inactive
9,c1ccc(C[n+]2cccc3ccccc32)cc1,inactive
10,COc1ccc(OC(=O)N(CC(=O)O)Cc2ccc(OCCc3nc(-c4ccccc4)oc3C)cc2)cc1,inactive
11,COc1cc(C(=O)NCCCCCC(=O)O)cc(OC)c1OC,inactive
12,CC1CC(C)C(=O)C1=O (stereo not given),inactive
13,Nc1ncnc2c1ncn2[C@H]1CC[C@@H](CO)O1,inactive
14,CCCCCCCC/C=C\CCCCCCCCCCCC(=O)O,inactive
15,CCOC(=O)C1=C(C)NC(C)=C(C(=O)OC)C1c1cccc(Cl)c1Cl (stereo not given),inactive
16,O=C(O)C[C@H](NC(=O)OCc1ccccc1)C(=O)O,inactive
17,C[C@@H]1CC(=O)NN=C1c1ccc(NN=C(C#N)C#N)cc1,29.8 µM (active)
18,Cc1cccc(O)c1N,inactive
19,CC(C)c1nc(CN(C)C(=O)N[C@H](C(=O)N[C@@H](Cc2ccccc2)C[C@H](O)[C@H](Cc2ccccc2)NC(=O)OCc2cncs2)C(C)C)cs1,inactive
20,OC1(c2ccccc2)CCNCC1,inactive
